# Test results reported in PubChem BioAssay AID904 (National Center for Advancing Translational Sciences (NCATS), 2007).
# Screen size: about 55,000 compounds; about 530 (0.96%) were called active. Roughly 7% stayed inconclusive and do not appear here. The call rests on the fitted dose curve; in most records, active means well fitted cell-killing curve with a large enough effect; inconclusive means small, poorly fitted or top-dose-only effect; inactive means no such curve, though single readings can be large or run the other way. Only a selection was taken, and actives are over-represented in it overall.
# Assay: qHTS Screen for Compounds that Selectively Target Cancer Cells with p53 Mutations: Cytotoxicity of p53 Null Cells at the Nonpermissive Temperature; further: nearly all actives have a fitted effect of over 50% in size;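 on activity, negative = cell killing: 0% = DMSO only and -100% = full killing by 100 µM tamoxifen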
# Settings: H1299 p53-null (neo) cells, 39C, ATPlite viability, 24 h; series mostly up to 46.1 µM; activity, negative = cell killing: at the top concentration
# Excerpt: NIH Chemical Genomics Center [NCGC] NIH Molecular Libraries Screening Centers Network [MLSCN] MLSCN Grant: 1 X01 MH079844-01 Assay Submitter (PI): Dr. SUN, YI, University of Michigan NCGC Assay Overview: Synthetic Lethal Screen for Compounds to Kill Cancer Cells with p53 Mutation. Tumor suppressor gene p53 serves as a major cellular barrier against tumorigenesis. […] The goal of this screening is to identify small molecule probes that selectively kill cancer cells with mutations in p53. This screening was carried out using two lines of H1299 lung cancer cells. The H1299-p53 A138V line express a temperature sensitive p53 mutant (p53ts) in which the mutant p53 protein (A138V) is in the mutant confirmation when grown at 39C (the nonpermissive temperature) and in the wild type conformation when grown at 32C (the permissive temperature). A H1299-neo line (p53 null) grown at both 39C and 32C were used as counter-screens to filter out false positive associated with temperature shifting. The small molecular compounds that selectively target mutant p53-containing cancer cells were selected as candidate probes for further study. A cytotoxicity assay based on the measurement of ATP contents in cells was used in this screen. Concentration-responses of all the compounds in the library collection were determined in qHTS using the cell lines and temperature conditions as above.
# NCGC Assay Protocol Summary: Both the H1299-p53A138V and H1299-neo cell lines were provided by Dr.Yi Sun, a PI at the University Michigan. The cells were maintained and cultured at 37C. The resuspended frozen cells were used to plate the cells in the 1536-well assay plates at a density of 600 cells per well in 5 ul medium. The assay plates with the cells were incubated at 37C for 16 to 30 hours before the experiments. The library compounds in DMSO solution were added to the cells in assay plates and incubated 24 hours at 39C (for mutant p53 conformation) or 32C (for normal p53 conformation as control). An ATP_lite assay kit (PerkinElmer) was used to determine the cell viability. Tomaxifen (100uM) was used as the positive control for cell killing. Data were normalized to the controls for basal activity (DMSO only) and 100% killing (100uM tamoxifen). AC50 values were determined from concentration-response data modeled with the standard Hill equation. P53 assay protocol: 1. Reagent; 5 uL H1299-p53A138V or H1299-neo cell cells/well 2. Time; overnight; 37C incubation 3. Compounds; 23 nL; 5.9 nM to 46 uM 4. Controls; 23 nL; Tamoxifen 100 uM 5. Time; 24 hr; 39C incubation 6. Reagent; 3 uL; ATP_Lite reagent 7. Time; 20 min; Room Temperature 8. Detection; Luminescence; Viewlux plate reader Keywords: p53, synthetic lethal, cancer, cell viability, cytotoxicity, H1299 cell line, luminescence, MLSMR, MLSCN, NIH Roadmap, qHTS, NCGC
# Potency means the concentration at half of the fitted maximal effect.
Compound,Potency,"activity, negative = cell killing"
O=C(Nc1ccc(Cl)cc1C(=O)c1ccccc1)c1cc(Cl)cc(Cl)c1,,-5.04% (inactive)
CN(C)c1cccc(C(=O)Nc2nc3ccc(S(=O)(=O)NC(C)(C)C)cc3s2)c1,,37.8% (inactive)
CCOc1ccc(C(NC(=O)c2cc(OC)c(OC)c(OC)c2)c2cc(Cl)c3cccnc3c2O)cc1 (stereo not given),3.55 µM (active),
Cc1ccc(-n2c(/C=C/c3cccc(C(F)(F)F)c3)nc3ccccc3c2=O)cc1,,-19.2% (inactive)
COC(=O)COc1cc(C)cc2oc(=O)c3c(c12)CCCC3,,9.68% (inactive)
